# The supplement of paper PMC3334620
# In all, about 33,000 sequences were measured (“E-score (-0.5 to 0.5)”: median about -0.0059, highest 2% from about 0.26 on). Many of the other results were omitted from the sample, so the highest values are more common in it than they were.
# Molecular target: T1, Cin5 (UniProt P40917)
# T1 sequence: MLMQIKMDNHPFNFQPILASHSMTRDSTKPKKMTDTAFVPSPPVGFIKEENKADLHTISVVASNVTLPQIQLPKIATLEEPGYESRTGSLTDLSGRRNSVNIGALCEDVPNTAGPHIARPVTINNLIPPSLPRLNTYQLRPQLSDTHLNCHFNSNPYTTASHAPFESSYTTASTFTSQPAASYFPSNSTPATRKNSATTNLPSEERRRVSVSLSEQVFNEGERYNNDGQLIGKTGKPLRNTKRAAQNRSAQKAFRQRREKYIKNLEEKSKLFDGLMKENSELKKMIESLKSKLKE
# Experiment: PBM E-score (8-mer binding enrichment) (E-score (-0.5 to 0.5)); higher = stronger / more preferred TF binding
# Settings: protein concentration: 100 nM; construct: GST-full length
# Outline: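 The E-score, a modified Wilcoxon-Mann-Whitney statistic, was computed by the Universal PBM Analysis Suite for every ungapped eight-base word pooled with its reverse complement. Scans behind it were normalised with masliner after bound GST-tagged yeast transcription factors were detected with fluorescent anti-GST. The proteins, at about 100-200 nM, had been applied to universal all-10-mer Agilent arrays made double-stranded by primer extension.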
row,Sequence,PBM E-score
1,AGTAATGG,0.162
2,ATTTTATA,0.272
3,CGTGATTC,-0.0445
4,ATCACTGC,0.0947
5,ATTCCACC,0.15
6,ATTGGTGC,0.134
7,ACCAATAT,0.323
8,TAATGAGA,0.0551
9,CATCGAAA,-0.0105
10,GTAATAAA,0.2
11,CTAATAAA,0.164
12,AAAGATTA,0.249
13,AGTGGAAA,0.0448
14,GCGTAAGC,0.227
15,AAGTAATC,0.339
16,CGGAACAC,0.177
17,ATCGTAAA,0.0952
18,ATTACCAC,0.151
19,ACGTCATC,0.259
20,ACCTTACG,0.0253
21,GTAATTAC,0.175
22,CTTATTTA,0.164
23,CGGGTAGC,-0.214
24,CTGATTAC,0.378
25,GTAATCGA,0.275

row,Sequence,PBM E-score
1,CCATTACG,0.0601
2,GAATGAGA,0.115
3,CCGGTTTC,0.0044
4,CCGTAATC,0.329
5,AAATCCAA,0.117
6,AACAATAT,0.345
7,GCAATGCA,-0.053
8,CTCGATTC,0.119
9,ATATAAAT,0.28
10,AGCTCTCC,-0.174
11,CTATGAAA,0.0722
12,ATGTAAGG,0.103
13,ATTACCTC,0.142
14,ACCCCGAT,0.155
15,CTACAAAC,0.043
16,AAGACAAG,-0.0281
17,CTAATACC,0.104
18,GGTGAACC,-0.108
19,AAATTAGT,0.293
20,ATAACTAA,0.141
21,TGATGGCA,-0.112
22,CCCATCAG,-0.165
23,CACGCGAC,-0.0294
24,CCGTTGGC,-0.124
25,CCATAAAC,-0.114

row,Sequence,PBM E-score
1,TAACCGGA,0.106
2,ACAGCTTA,0.195
3,AGTATAAA,0.282
4,CTGACTTA,0.298
5,ACCCTCAT,-0.136
6,GTATGAGA,0.144
7,GATCTCAA,0.112
8,CTACAATA,0.137
9,CACTGCAG,-0.0359
10,ACCATTCA,0.0437
11,ATACCTAA,0.286
12,GCGTCAGC,-0.102
13,CACGGCCA,-0.145
14,ATATTCCG,0.179
15,GTTGCGTA,0.068
16,GTCATTAA,0.279
17,ATACCATA,0.259
18,AGAACAAA,0.194
19,AACGATAT,0.285
20,TATCCCGA,0.125
21,CTCACGCA,0.274
22,GTGTAATA,0.193
23,ACCACCCT,-0.163
24,AATGGTAA,0.233
25,ATCGGTGA,0.103

row,Sequence,PBM E-score
1,AAATAGAG,-0.0761
2,GAACTGGC,-0.125
3,ATGCGCAC,0.0881
4,GTAAGCAC,0.319
5,ACCAGATC,-0.0659
6,CGCATGAA,0.116
7,GCATAGCA,-0.0462
8,GAATATTA,0.274
9,ATAAGACA,0.105
10,ATGTAAGC,0.431
11,ATCCGTTA,0.29
12,GCTTTGTA,0.174
13,GTAGCTTA,0.279
14,AAATTACA,0.248
15,GGACGTCA,0.0529
16,ATAATCCA,0.225
17,CAAACTCG,0.0562
18,AGGTATTG,0.126
19,AACGCGCG,0.276
20,AGGGCACG,-0.206
21,CGGTTTGA,-0.0691
22,CAAGGTGA,-0.0314
23,ATACAACA,0.272
24,AGTGAGTA,0.284
25,TTTATAAA,0.259

row,Sequence,PBM E-score
1,TTATAAAA,0.289
2,GCTACATA,0.0756
3,CAAGCTTA,0.184
4,CCGGGGCG,-0.146
5,CGACGTCC,0.0493
6,CCTCGGGA,-0.13
7,CTATTATA,0.142
8,CGGCCAAG,-0.069
9,ACATGTAA,0.168
10,ATCTTTAA,0.0357
11,CTTGAATA,0.0347
12,CATCATAA,0.139
13,ATCCGGCA,0.0463
14,AAGCACTC,-0.0467
15,CACGTTGA,-0.095
16,ATTATCTG,0.152
17,AGTAAGTA,0.227
18,ATTAAATA,0.274
19,CTTACCTC,-0.0461
20,AAAACGGA,0.0411
21,AAAGCGTC,-0.113
22,ATAATTAC,0.365
23,CCCTAAGC,-0.145
24,AACGATCG,0.0832
25,GCCTCCTA,-0.264

row,Sequence,PBM E-score
1,AAAGCGCA,-0.0252
2,GCAATCAA,0.195
3,TACATCCA,0.0256
4,AGTAAGGG,0.0482
5,ACCACGCG,-0.0218
6,AATAGTAC,0.05
7,ATGTATTA,0.233
8,CTTAGTAC,0.0461
9,TCACGTAA,0.322
10,GAACCCAC,0.121
11,GGGCAGGA,-0.00266
12,ATCCGGAA,0.227
13,ACACCTCG,0.0498
14,ATATCGCG,0.301
15,CTGTGATA,0.0273
16,AACCTGAC,0.131
17,ACCATTGC,0.0233
18,AAGAGAAT,0.261
19,CCGCTTAA,0.103
20,GGGTCCAA,-0.0685
21,AATATGAC,0.163
22,AGTATTCC,0.225
23,TAATATGA,0.262
24,GTGACGTA,0.204
25,CTTATGTA,0.361

row,Sequence,PBM E-score
1,GTGTTGAA,0.0739
2,GCGTGGAA,0.106
3,AATTCGCT,0.325
4,AATAATAT,0.356
5,ATATTAGA,0.159
6,ACCATACC,-0.0386
7,AATGGCAC,0.00736
8,GTAGGGAA,0.00147
9,CTTTGATA,0.116
10,ACGGCGTC,-0.0496
11,AAATCATA,0.198
12,CTAATATA,0.0911
13,GTTCAGTA,0.0391
14,GAACAATA,0.229
15,TAGATCGA,0.0888
16,CCTGCAAG,-0.215
17,CCTGCGAG,-0.0365
18,AAAAATCT,0.0604
19,AGCTTCCG,-0.0682
